Test results: PubChem BioAssay AID504832 (National Center for Advancing Translational Sciences (NCATS), 2011)
Among all 310,000 compounds or so, about 18,000 (5.8%) were called active. A call without a number means that no potency is given here. Another 22% or so got no clear call; they are omitted. This is one part of a sample in which actives are shown more often than they occur. The call rests on the fitted dose curve; in most records, active means well fitted inhibition curve with a large enough effect; inconclusive means small, poorly fitted or top-dose-only effect, or another doubt; inactive means no such curve, though single readings can be large or run the other way.

Assay: Primary qHTS for delayed death inhibitors of the malarial parasite plastid, 48 hour incubation
Settings: P. falciparum luciferase growth in erythrocytes; series mostly up to 28.7 µM
Outline: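 Firefly luciferase activity from engineered P. falciparum reports growth; inhibitors lower the luminescent signal. Cultures contained 2% hematocrit erythrocytes at 0.1% final parasitemia.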
Potency means the concentration at half of the fitted maximal effect.

| SMILES | activity change, negative = inhibition | Potency |
| --- | --- | --- |
| CC1C(=O)Nc2ccccc2N1C(=O)c1ccc(F)cc1F (stereo unspecified) |  | inactive |
| Nc1ccc(C(=O)N2CCN(S(=O)(=O)c3ccc(Cl)cc3)CC2)cc1[N+](=O)[O-] |  | 13.1 µM (active) |
| COc1cc(/C=C2\C(=N)N3N=C(CC(=O)N4CCOCC4)SC3=NC2=O)cc(OC)c1OC |  | inactive |
| O=S(=O)(Nc1ccc(-n2cnnn2)cc1)c1ccc(Cl)cc1 |  | inactive |
| CCOc1ccc(CC(=O)NCCS(=O)(=O)N2CCN(c3ccccc3)CC2)cc1 |  | inactive |
| CC[C@]1(O)C[C@@H]2CN(CCc3c([nH]c4ccccc34)[C@@](C(=O)OC)(c3cc4c(cc3OC)N(C)[C@H]3[C@@](O)(C(=O)OC)[C@H](OC(C)=O)[C@]5(CC)C=CCN6CC[C@]43[C@@H]65)C2)C1 |  | 0.208 µM (active) |
| Cc1ccccc1C(=O)N1CCC(C(=O)Oc2ccc(C#N)cc2)CC1 |  | inactive |
| COCC(C)OC(=O)c1c(N)n(CCCN2CCOCC2)c2nc3ccccc3nc12 (stereo unspecified) |  | inactive |
| CCc1noc(C)c1C(=O)N1CCCSC1=Nc1ccccc1OC |  | inactive |
| Cn1c(O)c(C=Nc2ccc3c(c2)CCC3)c(=O)n(C)c1=O |  | inactive |
| COc1ccc(C(=O)N2CCc3cc(OC)c(OC)cc3C2c2cccc([N+](=O)[O-])c2)cc1 (stereo unspecified) |  | 6.57 µM (active) |
| CCOc1ccc(C(=O)Nc2ccc(S(=O)(=O)Nc3cc(C)on3)cc2)cc1 |  | inactive |
| CCC(C)(C)NC(=O)CN(C(=O)CCC(=O)Nc1nccs1)c1ccc2c(c1)OCO2 |  | inactive |
| O=C(c1cccnc1NCc1ccccc1)N1CCOCC1 |  | inactive |
| Cc1ccc(S(=O)(=O)N2CCN(C(=O)c3ccc(-n4cncn4)c([N+](=O)[O-])c3)CC2)cc1 |  | inactive |
| COc1cccc(CNC(=O)C2CC(=O)N(C3CCCCCCC3)C2)c1 (stereo unspecified) |  | inactive |
| CCOC(=O)c1c(N)n(Cc2ccccc2)c2nc3ccccc3nc12 |  | 9.28 µM (active) |
| CCOc1ccc2cc(C#N)c(SCC(=O)OC)nc2c1 |  | inactive |
| COc1ccc(NC(=O)c2cccc3c2C(=O)N(CC2CCCO2)C3)cc1OC (stereo unspecified) |  | inactive |
| CC(C)C[C@H](NC(=O)C1CCC(CNC(=O)[C@@H]2CCCN2C(=O)OC(C)(C)C)CC1)C(=O)O (stereo partly specified) |  | inactive |
| O=C(NCC(c1ccco1)N1CCc2ccccc2C1)c1ccccc1Cl (stereo unspecified) |  | inactive |
| COc1ccc(NC(=O)C2CCC(CNS(=O)(=O)c3csc(C(N)=O)c3)CC2)cc1OC (stereo unspecified) |  | inactive |

| SMILES | activity change, negative = inhibition | Potency |
| --- | --- | --- |
| CCOC(CNC(=O)C(=O)NCC(c1ccco1)N1CCN(c2ccc(OC)cc2)CC1)OCC (stereo unspecified) |  | inactive |
| CCc1ccc2c(c1)C1(NN=C(c3ccccc3)S1)C(=O)N2 (stereo unspecified) |  | 3.7 µM (active) |
| O=C(CCNC(=O)c1ccccc1Cl)NCc1ccco1 |  | inactive |
| CCN1C(=O)C(=O)N(CC(=O)Nc2cc(C)ccc2C)C1=O |  | inactive |
| Cc1sc2ncn(CC(=O)NCCCC(=O)N(C)Cc3ccccc3)c(=O)c2c1C |  | inactive |
| Cc1ccc(-n2ncc3c2CCCC3NC(=O)c2cnccn2)cc1C (stereo unspecified) |  | inactive |
| COc1ccc(C)cc1NC(=O)CNCc1cccs1 |  | inactive |
| CCOC(=O)Cn1c(SC)nc2sc3c(c2c1=O)CC(C)(C)OC3 |  | inactive |
| Cc1ccc(C(=O)Nc2ccc(C)c(S(=O)(=O)N(C)C)c2)s1 |  | inactive |
| COc1ccc(CC2(CO)CCN(Cc3cnn(C)c3)CC2)cc1 |  | inactive |
| CS(=O)(=O)N1CCN(C(=O)c2cc3ccccc3oc2=O)CC1 |  | inactive |
| CC(=O)Nc1ccc(NS(=O)(=O)c2ccc3c(c2)NC(=O)CC(=O)N3)cc1 |  | inactive |
| Oc1c(C(c2ccccn2)N2CCOCC2)ccc2cccnc12 (stereo unspecified) |  | 9.28 µM (active) |
| CCN(CC(=O)Nc1cccc(S(N)(=O)=O)c1)Cc1nc2ccccc2c(=O)[nH]1 |  | inactive |
| Cc1ccc(C)c(NC(=O)c2cc(-c3cc(C)cc(C)c3O)n[nH]2)c1 | -16% [at 0.00184 µM] (inactive) |  |
| Cc1ccc(NS(=O)(=O)c2ccc(C(C)(C)C)cc2)cn1 |  | inactive |
| COc1ccc(C(=O)OCC(=O)Nc2ccc3[nH]c(=O)[nH]c3c2)c(OC)c1OC |  | inactive |
| Cc1c(C)c2ccc(OCC(=O)N3CCN(c4cccc(Cl)c4)CC3)cc2oc1=O |  | inactive |
| CN(Cc1ccccc1Cl)C(=O)C1CCC(=O)N(CCc2cccc(F)c2)C1 (stereo unspecified) |  | inactive |
| COc1ccccc1/C=C/CN1CCC(CO)(Cc2ccccc2)CC1 |  | 11.7 µM (active) |
| CC(=O)NCC(=O)N1CCC(n2nccc2NC(=O)CCCc2ccccc2)CC1 |  | inactive |
| O=C1Nc2ccccc2C12Nc1ccccc1S2 (stereo unspecified) |  | inactive |

| SMILES | activity change, negative = inhibition | Potency |
| --- | --- | --- |
| CCN1C(=S)N[C@@H](CCc2ccccc2)[C@H](C(=O)OC)[C@H]1C |  | inactive |
| Cc1cc(=O)oc2cc(OCCC[n+]3ccccc3)ccc12 |  | 5.22 µM (active) |
| CCCCN(CC(=O)Nc1cccc(S(=O)(=O)N2CCCC2)c1)Cc1nc2ccccc2c(=O)[nH]1 |  | 3.7 µM (active) |
| O=C(C1CC(=O)N(c2ccc(Br)cc2)C1)N1CCCC1 (stereo unspecified) |  | inactive |
| O=C(NCc1ccncc1)C(=O)NCC1OCCN1S(=O)(=O)c1ccc(Br)cc1 (stereo unspecified) |  | inactive |
| O=C(NCCc1ccc(Cl)cc1)c1cccc(N2CCCC2=O)c1 |  | inactive |
| CCC(=O)Nc1c(S(=O)(=O)c2ccccc2)c2nc3ccccc3nc2n1Cc1ccccc1 |  | inactive |
| COC(=O)C1=C(c2cccc(OCc3ccccc3)c2)C[C@@H]2CC[C@H]1N2C(=O)NCc1ccc(Br)cc1 |  | 11.7 µM (active) |
| COC(=O)C1=C(c2cccc(OCc3ccccc3)c2)C[C@@H]2CC[C@H]1N2C(=O)NNCc1ccccc1 |  | 8.28 µM (active) |
| CC1CC(C)CN(c2ccc(S(=O)(=O)N3CCOCC3)cc2)C1 (stereo unspecified) |  | inactive |
| CC[C@]1(O)CC2CN(CCc3c([nH]c4ccccc34)[C@@](C(=O)OC)(c3cc4c(cc3OC)N(C=O)[C@H]3[C@@](O)(C(=O)OC)[C@H](OC(C)=O)[C@]5(CC)C=CCN6CC[C@]43[C@@H]65)C2)C1 (stereo partly specified) |  | 0.147 µM (active) |
| N#C[C@]1(S(=O)(=O)c2ccccc2)C[C@@H]2ON=C(c3cccc(Br)c3)[C@@H]2C1 |  | inactive |
| CC(C)(C)C(=O)NC1CC2CCCC(C1)N2C(=O)Nc1ccccc1F (stereo unspecified) |  | inactive |
| COc1ccccc1C(=O)NCCC(=O)NC(C)CCc1ccccc1 (stereo unspecified) |  | inactive |
| O=C(CN1CCN(S(=O)(=O)c2ccc(Cl)s2)CC1)N1CCCCC1 |  | inactive |
| Cc1ccc(/C=N/NC(=O)CN2CCN(Cc3ccccc3)CC2)s1 |  | inactive |
| Cc1ccc(Nc2nc(N)nc(CN3CCN(Cc4ccccc4)CC3)n2)cc1Cl |  | inactive |
| CCc1nc(SCC(=O)Nc2ccccc2OC)n[nH]1 |  | inactive |
| O=C(NCCCn1ccnc1)/C(=C\c1ccccc1F)NC(=O)c1ccccc1 |  | inactive |
| CC(C)c1ccc(S(=O)(=O)N2CCN(C(=O)c3ccc(N4CCCC4)c([N+](=O)[O-])c3)CC2)cc1 |  | inactive |
| Cc1sc2nc(SCCO)n(-c3ccccc3)c(=O)c2c1C |  | inactive |
| Cc1cc(C)n(CCNS(=O)(=O)c2ccc(Cl)cc2)n1 |  | inactive |
